Assay outcomes as filed in PubChem.
MITF primary: MITF inhibitors, primary screen, biochemical, AlphaScreen, human | 650,000 compounds, 0.91% hits | inhibition, % at 2.6 µM | AID 1259374, 2018 | AlphaScreen MITF homodimerization, bead proximity signal | Microphthalmia-associated transcription factor (Homo sapiens), O75030; in the data active means inhibition above about 50%;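 further: 0% = vehicle wells with protein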
Target sequence (O75030 whole entry, looked up): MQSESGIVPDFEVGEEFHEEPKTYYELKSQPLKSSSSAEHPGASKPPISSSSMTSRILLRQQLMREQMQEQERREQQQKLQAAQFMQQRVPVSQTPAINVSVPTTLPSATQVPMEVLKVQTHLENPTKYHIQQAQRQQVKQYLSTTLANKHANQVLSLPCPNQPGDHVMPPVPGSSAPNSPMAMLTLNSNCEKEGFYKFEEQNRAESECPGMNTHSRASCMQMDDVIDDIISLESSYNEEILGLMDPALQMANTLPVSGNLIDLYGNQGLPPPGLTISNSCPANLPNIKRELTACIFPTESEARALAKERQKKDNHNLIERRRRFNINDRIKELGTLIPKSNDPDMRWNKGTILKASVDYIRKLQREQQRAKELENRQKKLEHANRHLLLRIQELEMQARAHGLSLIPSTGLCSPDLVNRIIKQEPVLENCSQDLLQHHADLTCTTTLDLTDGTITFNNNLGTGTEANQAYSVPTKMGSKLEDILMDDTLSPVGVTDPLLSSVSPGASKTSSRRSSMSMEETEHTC
GPR151 activ: activators of human GPR151, primary screen, cell-based, PathHunter beta-arrestin, luminescence | G-protein coupled receptor 151 (Homo sapiens), Q8TDV0 | PathHunter beta-arrestin GPR151 cells | activation, % at 11.2 µM | 650,000 compounds, 1% hits; in the data active means activation above about 4.9%;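 further: 0% = median of compound wells and 100% = cells with positive control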
FBW7 act: FBW7 E3 ligase activators, primary screen, biochemical, AlphaScreen, human; F-box/WD repeat-containing protein 7 (Homo sapiens), Q969H0; AlphaScreen FBW7–phospho-cyclin E peptide binding, activator screen; normalized activity (activation), % at 26.1 µM; 650,000 compounds, 0.13% hits; AID 1259310, 2017; in the data active means normalized activity above about 1.9%;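 further: purified mutant Fbw7 with reduced substrate affinity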
TEAD-YAP block: TEAD-YAP interaction inhibition, primary screen, TEAD-YAP interaction inhibitor project, luminescence, HEK-TIYL cells; 640,000 compounds, 1.4% hits; inhibition, % at 9.12 µM; TEAD-Gal4/YAP UAS-luciferase luminescence; in the data active means inhibition above about 32%;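 further: 0% = median of test compound wells and 100% = reference inhibitor wells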
* hit, by the source's call; / = no result shown. Most compounds without a hit are left out; they make up all but 3.5% or so of the library.

SMILES	MITF primary	GPR151 activ	FBW7 act	TEAD-YAP block
CC1CCCC(N2CCN(C(=O)COc3ccccc3)CC2)C1 (configuration not stated)	25.1	0.2	-0.1	3.1
Cc1nc(NC(=O)CN2C3CCC2CC(O)(c2nccn2C)C3)sc1C (configuration not stated)	5.5	0.6	-0.1	-10.3
C=CCN1C(=O)/C(=C/c2ccco2)C(=O)NC1=S	77.3*	-0.7	-1.4	7.9
CCC(C)NC(=O)CCc1nc(C2=CCN(C)CC2)no1 (configuration not stated)	41.8	-0.3	1.8	3.4
CCOC(=O)C1C2NC(=S)N(c3cccc(Cl)c3)C1(C)Oc1c(Cl)cc(Cl)cc12 (configuration not stated)	-10.5	-0.8	-0.4	54.9*
O=c1c(O)c(-c2ccc(O)c(O)c2)oc2c(O)c(O)cc(O)c12	57.2*	3.9	-0.4	-17.6
O=C(c1ccccn1)N1CC2CC(C1)c1cccc(=O)n1C2 (configuration not stated)	-3.4	-0.8	0.0	1.4
COC1CC(O[C@H]2CC[C@]3(C=O)C4CC[C@]5(C)C(C6=CC(=O)OC6)CC[C@]5(O)C4CC[C@]3(O)C2)OC(C)C1O (some centres not stated)	11.5	-0.3	0.3	101.2*
O=C1NC(=O)C(=Cc2ccc(Br)o2)C(=O)N1	63.0*	2.2	-0.1	-0.8
Cc1c(O)c(O)cc2c1CC=C1[C@@]2(C)CC[C@@]2(C)C3C[C@](C)(C(=O)O)CC[C@]3(C)CC[C@]12C (some centres not stated)	-2.8	-1.2	0.0	56.2*
O=C1NC(=S)N(c2ccccc2F)C(=O)/C1=C\c1ccco1	71.6*	-0.2	-0.2	-8.5
CCN(CC)Cc1cc2ccccc2o1	-0.3	-0.1	0.2	2.5
CCOC(=O)C1C2NC(=S)N(c3cccc(F)c3)C1(C)Oc1ccccc12 (configuration not stated)	21.9	2.5	-0.1	-1.7
O=C1NC(=S)NC(=O)C1=Cc1ccc(-c2ccc(Cl)c(C(=O)O)c2)o1	69.2*	1.0	-1.5	-5.7
CC(=O)[O][Hg][c]1ccccc1	-4.5	1.0	0.4	97.6*
O=C1NC(=S)NC(=O)C1=Cc1ccc(-c2ccc(C(=O)O)c(O)c2)o1	81.9*	-0.1	-0.3	-7.0
OCCN1CCN(Cc2ccccc2Br)CC1	35.0	-0.4	0.0	1.9
COC(=O)Nc1nc2ccccc2[nH]1	-11.3	-2.9	0.1	35.2*
COc1ccc(O)c(CN2CCN(Cc3ccccc3Cl)CC2)c1	51.1*	-0.8	-0.1	-2.9
CCN(CC)c1ccc(CNCCc2c(C)[nH]c3ccccc23)cc1	74.8*	0.3	-0.5	9.4
C#CCOc1ccccc1/C=C/[N+](=O)[O-]	1.9	-2.4	-0.1	45.8*
CO[C@@H]1C[C@@H](C[C@H]2CC[C@H](C)[C@H]([C@@H](C)C(=O)O)O2)O[C@]2(O[C@](C)([C@H]3CC[C@@](C)([C@@H]4O[C@@H]([C@H]5O[C@@](O)(CO)[C@H](C)C[C@@H]5C)C[C@@H]4C)O3)C[C@H]2C)[C@@H]1C	11.9	-2.5	0.2	77.2*
O=C(Nc1cccc(C(F)(F)F)c1)c1cc(Cl)ccc1O	4.5	-0.9	0.4	78.3*
Cc1c[n+](C)c(C)cc1-c1ccccc1	-1.9	0.0	0.2	6.1
COc1ccc(O)c(CN2CCN(Cc3cccc(C)c3)CC2)c1	71.8*	-0.4	-0.3	-3.8
SMILES	MITF primary	GPR151 activ	FBW7 act	TEAD-YAP block
CC1O[C@@H](OC2C[C@@H](O)[C@]3(CO)[C@H]4[C@H](O)C[C@]5(C)C(C6=CC(=O)OC6)CC[C@]5(O)[C@@H]4CC[C@]3(O)C2)C(O)[C@@H](O)[C@H]1O (some centres not stated)	-1.4	0.2	0.2	/
CC(=O)[C@H]1CCC2C3CC[C@H]4C[C@H](O)CC[C@]4(C)C3CC[C@@]21C (some centres not stated)	-8.7	3.8	0.0	-6.0
Cc1ccc(-n2c(/C=C/c3cccc(O)c3)nc3ccccc3c2=O)cc1C	1.5	2.0	0.0	13.6
CC(=O)c1cccc(NC2=NCC(C)(C)S2)c1	3.3	-0.9	0.2	-35.0
CCN1CCN(Cc2ccc(Cl)cc2)CC1	11.3	0.3	0.0	-0.6
Cc1ccc(N2Cc3ccccc3C2=N)cc1	5.3	-1.6	-0.1	-13.5
OC1(c2nccs2)COC2(CCNCC2)C1 (configuration not stated)	-4.8	1.8	-0.2	-5.2
CCN(CC)c1cc(N2CCN(C)CC2)c([N+](=O)[O-])cc1F	16.9	0.8	-0.1	5.3
CCN(CC)C(C)C(=O)c1ccccc1 (configuration not stated)	-6.0	-0.1	0.0	-2.6
C[C@@H]1O[C@@H](O[C@H]2CC[C@]3(C=O)C4CC[C@]5(C)[C@@H](C6=CC(=O)OC6)CC[C@]5(O)C4CC[C@]3(O)C2)[C@H](O)[C@H](O)[C@H]1O (some centres not stated)	-2.8	-1.3	-0.1	101.2*
CN1C2CCC1/C(=C\c1cccnc1)C(=O)/C2=C/c1cccnc1	22.4	-0.3	0.8	52.6*
CCOC(=O)C1(c2ccccc2)CCN(Cc2ccc(O)c(C(=O)OC)c2)CC1	6.7	0.4	0.0	34.9*
Cc1cc(OCc2ccc(Br)cc2)c2c3c(c(=O)oc2c1)CCCC3	5.7	-1.1	0.1	4.9
C[C@]12CC[C@H](O)C[C@H]1CC[C@@H]1[C@@H]2CC[C@]2(C)[C@@H](C3=CC(=O)OC3)CC[C@]12O	2.7	0.7	0.1	/
O=C1CN=C(c2ccccc2Br)c2cc(Br)ccc2N1	15.9	-1.6	0.1	9.2
CN(N=O)c1ccc(O)c(O)c1	77.0*	1.2	-0.3	1.6
CN1CCN(Cc2ccc3c(c2)OCO3)CC1	35.2	-0.8	0.0	2.6
NCCc1cc(O)c(O)cc1O	113.8*	0.0	-0.4	-9.4
CCOc1ccc(C=C2C(=O)NC(=S)NC2=O)cc1OCC	5.3	-1.0	0.0	4.4
CCOC(=O)C1=C(NC(=S)NC(=O)c2ccccc2)c2ccccc2CC12CCCC2	16.8	0.4	0.0	41.5*
COc1cccc(CN2CCN(c3ccc(F)cc3)CC2)c1	43.5	0.3	0.0	8.1
C[n+]1c2ccccc2nc2ccc(NC3CCCCC3N)cc21 (configuration not stated)	19.7	-0.2	-0.5	76.6*
CCOc1ccc(N2C(=O)/C(=C/c3ccc(C)o3)C(=O)NC2=S)cc1	13.7	1.3	-0.2	-0.7
Cc1cc(/C=C2\C(=O)NC(=O)N(Cc3ccco3)C2=O)c(C)n1-c1ccc(O)cc1	57.7*	1.7	-0.3	10.5
O=C1C=CC(=O)c2c(O)cccc21	108.5*	0.2	-0.2	1.7
